# Reference: publication PMC11062922 (Nature Chemical Biology, 2023)
# Read-outs that look alike come from different tables or passages of the source.
# How the values were obtained:
# [1] = tested on: PKN1; details: read-out: apparent Kd, n = 1
# [2] = tested on: PLK4; details: read-out: apparent Kd, n = 1
substance,measurement,setting,value
Lestaurtinib,potency estimated from few doses,"[1]; compound concentrations:100 nM and 1000 nM (sheet 'Lestaurtinib' of Supplementary Table 1),run:Lestaurtinib_02624_R2,Plate:MR020",430 nM
same,potency estimated from few doses,"[1]; compound concentrations:100 nM and 1000 nM (sheet 'Lestaurtinib' of Supplementary Table 1),run:Lestaurtinib_02624_R3,Plate:MR020",513 nM
same,potency estimated from few doses,"[1]; compound concentrations:100 nM and 1000 nM (sheet 'Lestaurtinib' of Supplementary Table 1),run:Lestaurtinib_02724_R1,Plate:MR021",487 nM
same,potency estimated from few doses,"[1]; compound concentrations:100 nM and 1000 nM (sheet 'Lestaurtinib' of Supplementary Table 1),run:Lestaurtinib_02724_R2,Plate:MR021",386 nM
same,potency estimated from few doses,"[1]; compound concentrations:100 nM and 1000 nM (sheet 'Lestaurtinib' of Supplementary Table 1),run:Lestaurtinib_02741_R3,Plate:MR023",518 nM
same,potency estimated from few doses,"[1]; compound concentrations:100 nM and 1000 nM (sheet 'Lestaurtinib' of Supplementary Table 1),run:Lestaurtinib_02748_R1,Plate:MR024",418 nM
same,potency estimated from few doses,"[1]; compound concentrations:100 nM and 1000 nM (sheet 'Lestaurtinib' of Supplementary Table 1),run:Lestaurtinib_02748_R2,Plate:MR024",511 nM
same,potency estimated from few doses,"[1]; compound concentrations:100 nM and 1000 nM (sheet 'Lestaurtinib' of Supplementary Table 1),run:Lestaurtinib_02748_R3,Plate:MR024",440 nM
same,potency estimated from few doses,"[1]; compound concentrations:100 nM and 1000 nM (sheet 'Lestaurtinib' of Supplementary Table 1),run:Lestaurtinib_02752_R1,Plate:MR025",489 nM
same,potency estimated from few doses,"[1]; compound concentrations:100 nM and 1000 nM (sheet 'Lestaurtinib' of Supplementary Table 1),run:Lestaurtinib_02752_R2,Plate:MR025",414 nM
same,potency estimated from few doses,"[1]; compound concentrations:100 nM and 1000 nM (sheet 'Lestaurtinib' of Supplementary Table 1),run:Lestaurtinib_02752_R3,Plate:MR025",448 nM
same,potency estimated from few doses,"[1]; compound concentrations:100 nM and 1000 nM (sheet 'Lestaurtinib' of Supplementary Table 1),run:Lestaurtinib_02765_R1,Plate:MR026",524 nM
same,potency estimated from few doses,"[1]; compound concentrations:100 nM and 1000 nM (sheet 'Lestaurtinib' of Supplementary Table 1),run:Lestaurtinib_02765_R3,Plate:MR026",568 nM
same,potency estimated from few doses,"[1]; compound concentrations:100 nM and 1000 nM (sheet 'Lestaurtinib' of Supplementary Table 1),run:Lestaurtinib_02766_R1,Plate:MR027",532 nM
same,potency estimated from few doses,"[1]; compound concentrations:100 nM and 1000 nM (sheet 'Lestaurtinib' of Supplementary Table 1),run:Lestaurtinib_02766_R2,Plate:MR027",582 nM
same,potency estimated from few doses,"[1]; compound concentrations:100 nM and 1000 nM (sheet 'Lestaurtinib' of Supplementary Table 1),run:Lestaurtinib_02766_R3,Plate:MR027",483 nM
same,potency estimated from few doses,"[1]; compound concentrations:100 nM and 1000 nM (sheet 'Lestaurtinib' of Supplementary Table 1),run:Lestaurtinib_02768_R1,Plate:MR028",403 nM
same,potency estimated from few doses,"[1]; compound concentrations:100 nM and 1000 nM (sheet 'Lestaurtinib' of Supplementary Table 1),run:Lestaurtinib_02768_R2,Plate:MR028",488 nM
same,potency estimated from few doses,"[1]; compound concentrations:100 nM and 1000 nM (sheet 'Lestaurtinib' of Supplementary Table 1),run:Lestaurtinib_02768_R3,Plate:MR028",424 nM
same,potency estimated from few doses,"[1]; compound concentrations:100 nM and 1000 nM (sheet 'Lestaurtinib' of Supplementary Table 1),run:Lestaurtinib_02795_R1,Plate:MR022",453 nM
same,potency estimated from few doses,"[1]; compound concentrations:100 nM and 1000 nM (sheet 'Lestaurtinib' of Supplementary Table 1),run:Lestaurtinib_02795_R2,Plate:MR022",443 nM
same,potency estimated from few doses,"[1]; compound concentrations:100 nM and 1000 nM (sheet 'Lestaurtinib' of Supplementary Table 1),run:Lestaurtinib_02795_R3,Plate:MR022",422 nM
same,potency estimated from few doses,"[1]; compound concentrations:100 nM and 1000 nM (sheet 'Lestaurtinib' of Supplementary Table 1),run:Lestaurtinib_02802_R1,Plate:MR029",473 nM
same,potency estimated from few doses,"[1]; compound concentrations:100 nM and 1000 nM (sheet 'Lestaurtinib' of Supplementary Table 1),run:Lestaurtinib_02802_R2,Plate:MR029",433 nM
same,potency estimated from few doses,"[1]; compound concentrations:100 nM and 1000 nM (sheet 'Lestaurtinib' of Supplementary Table 1),run:Lestaurtinib_02802_R3,Plate:MR029",181 nM
same,potency estimated from few doses,"[1]; compound concentrations:100 nM and 1000 nM (sheet 'Lestaurtinib' of Supplementary Table 1),run:Lestaurtinib_03172_R1,Plate:MR031",435 nM
same,potency estimated from few doses,"[1]; compound concentrations:100 nM and 1000 nM (sheet 'Lestaurtinib' of Supplementary Table 1),run:Lestaurtinib_03172_R3,Plate:MR031",358 nM
same,potency estimated from few doses,"[1]; compound concentrations:100 nM and 1000 nM (sheet 'Lestaurtinib' of Supplementary Table 1),run:Lestaurtinib_03252_R2,Plate:MR032",94.9 nM
same,potency estimated from few doses,"[1]; compound concentrations:100 nM and 1000 nM (sheet 'Lestaurtinib' of Supplementary Table 1),run:Lestaurtinib_03260_R1,Plate:MR033",514 nM
same,potency estimated from few doses,"[1]; compound concentrations:100 nM and 1000 nM (sheet 'Lestaurtinib' of Supplementary Table 1),run:Lestaurtinib_03260_R2,Plate:MR033",559 nM
same,potency estimated from few doses,"[1]; compound concentrations:100 nM and 1000 nM (sheet 'Lestaurtinib' of Supplementary Table 1),run:Lestaurtinib_03260_R3,Plate:MR033",518 nM
same,potency estimated from few doses,"[2]; compound concentrations:100 nM and 1000 nM (sheet 'Lestaurtinib' of Supplementary Table 1),run:Lestaurtinib_02339_R1,Plate:MR001",80.5 nM
same,potency estimated from few doses,"[2]; compound concentrations:100 nM and 1000 nM (sheet 'Lestaurtinib' of Supplementary Table 1),run:Lestaurtinib_02339_R2,Plate:MR001",64.4 nM
same,potency estimated from few doses,"[2]; compound concentrations:100 nM and 1000 nM (sheet 'Lestaurtinib' of Supplementary Table 1),run:Lestaurtinib_02339_R3,Plate:MR001",51.7 nM
same,potency estimated from few doses,"[2]; compound concentrations:100 nM and 1000 nM (sheet 'Lestaurtinib' of Supplementary Table 1),run:Lestaurtinib_02364_R2,Plate:MR002",202 nM
same,potency estimated from few doses,"[2]; compound concentrations:100 nM and 1000 nM (sheet 'Lestaurtinib' of Supplementary Table 1),run:Lestaurtinib_02367_R1,Plate:MR003",62.3 nM
same,potency estimated from few doses,"[2]; compound concentrations:100 nM and 1000 nM (sheet 'Lestaurtinib' of Supplementary Table 1),run:Lestaurtinib_02367_R2,Plate:MR003",75.5 nM
same,potency estimated from few doses,"[2]; compound concentrations:100 nM and 1000 nM (sheet 'Lestaurtinib' of Supplementary Table 1),run:Lestaurtinib_02381_R1,Plate:MR004",71 nM
same,potency estimated from few doses,"[2]; compound concentrations:100 nM and 1000 nM (sheet 'Lestaurtinib' of Supplementary Table 1),run:Lestaurtinib_02381_R2,Plate:MR004",73.6 nM
same,potency estimated from few doses,"[2]; compound concentrations:100 nM and 1000 nM (sheet 'Lestaurtinib' of Supplementary Table 1),run:Lestaurtinib_02381_R3,Plate:MR004",93.7 nM
same,potency estimated from few doses,"[2]; compound concentrations:100 nM and 1000 nM (sheet 'Lestaurtinib' of Supplementary Table 1),run:Lestaurtinib_02407_R1,Plate:MR005",45.6 nM
same,potency estimated from few doses,"[2]; compound concentrations:100 nM and 1000 nM (sheet 'Lestaurtinib' of Supplementary Table 1),run:Lestaurtinib_02407_R2,Plate:MR005",39.3 nM
same,potency estimated from few doses,"[2]; compound concentrations:100 nM and 1000 nM (sheet 'Lestaurtinib' of Supplementary Table 1),run:Lestaurtinib_02407_R3,Plate:MR005",47.3 nM
